Screening data (PubChem BioAssay)
Only some compounds are listed: those with a hit (about 2.6% of all), similar ones and a draw of the others.
AmpC inh no det = Promiscuous and Specific Inhibitors of AmpC Beta-Lactamase (assay without detergent); P00811; hit rate 1.8% among 71,000; AID 585, 2007; AmpC nitrocefin hydrolysis, absorbance 480 nm, no detergent; Potency, µM (highest dose often 28.7 µM), inactives show at the top dose activity change, negative = inhibition; further: % of control where 0% means no effect
Target sequence (P00811 whole entry, looked up): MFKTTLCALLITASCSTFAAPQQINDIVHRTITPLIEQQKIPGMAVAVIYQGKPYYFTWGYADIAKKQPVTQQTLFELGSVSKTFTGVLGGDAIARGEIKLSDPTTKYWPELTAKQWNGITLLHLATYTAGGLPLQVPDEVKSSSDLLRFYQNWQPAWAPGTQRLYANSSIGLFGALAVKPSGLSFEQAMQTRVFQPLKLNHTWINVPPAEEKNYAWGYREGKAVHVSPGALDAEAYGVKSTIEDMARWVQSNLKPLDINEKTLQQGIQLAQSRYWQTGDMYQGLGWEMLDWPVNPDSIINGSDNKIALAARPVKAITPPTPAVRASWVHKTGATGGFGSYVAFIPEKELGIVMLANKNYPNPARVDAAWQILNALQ
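AmpC in 20 mM phosphate buffer pH 7.0 was preincubated 15 min at room temperature with compounds. Nitrocefin (800 uM stock) was then added and hydrolysis followed at 480 nm every 20 s for 4 min.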
Prx2 Sm inh = Schistosoma Mansoni Peroxiredoxins (Prx2) | Schistosoma mansoni peroxiredoxin 2 (Prx2) | Potency, µM | S. mansoni Prx2 activity coupled to TGR/GSH (TGR is thioredoxin glutathione reductase), NADPH fluorescence loss, qHTS | hit rate 0.07% among 65,000
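Prx2 inhibition was measured as reduced NADPH consumption when electrons flowed from NADPH through TGR and glutathione to Prx2 and H2O2. Plates were read kinetically over 8 min; enzyme reagents were held at 4 deg C during dispensing.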
AmpC inh det = Promiscuous and Specific Inhibitors of AmpC Beta-Lactamase (assay with detergent); P00811; Potency, µM (series often up to 28.7 µM), for the others: at the highest dose activity change, negative = inhibition; hit rate 0.09% among 71,000; AID 584, 2007; purified AmpC, nitrocefin hydrolysis with detergent; active means well fitted curve in the direction sought with a large enough effect; inconclusive means small, poorly fitted or top-dose-only effect; further: on the % scale 0 is the no-effect control and ±100 the full control effect
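E. coli AmpC (5.3 nM) in 20 mM phosphate pH 7.0 with 0.01% Triton X-100, preincubated 15 min RT with compound; nitrocefin (2 uL of 800 uM stock) hydrolysis followed by 480 nm absorbance every 20 s over 4 min.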
LT uptake inh = qHTS Assay for Anthrax Lethal Toxin Internalization. Cells, anthrax lethal toxin internalization, FRET ratio (460/530). Potency, µM (titrated, usually from 40 µM), for the others: at the highest dose activity change, negative = inhibition, most hits filed as inhibitors. hit rate 0.67% among 70,000. AID 912, 2007; further: on the % scale 0 is the no-effect control and ±100 the full control effect; nearly all actives have a fitted effect of over 50% in size
An asterisk follows results filed as active; ? = inconclusive; . = no result shown; ! = not confirmed by another sample; [ ] = dose if it differs, or a comment. Unless noted, the call rests on the fitted dose curve. Potency means the concentration at half of the fitted maximal effect.

SMILES	AmpC inh no det	Prx2 Sm inh	AmpC inh det	LT uptake inh
Cc1cc(Cc2cc(C)cc(C(C)(C)C)c2O)c(O)c(Cc2cc(C)cc(C(C)(C)C)c2O)c1	-25%[5.75 µM]	>57	-2%[5.75 µM]	3.2µM*
O=c1cc(N=Nc2ccc(O)cc2)[nH]c(=O)[nH]1	-2%[5.75 µM]	>57	-4%[5.75 µM]	-5%[8 µM]
CC(O)Cc1nsc(NC(=O)c2cccs2)n1 (stereo unspecified)	4µM*[single pt active]	>57	13%	-8%
Clc1cccc(C(Cl)(Cl)Cl)n1	-11%	.	10%	2%
COc1ccc(OC)c(NC(=O)Nc2nnc(N3CCC(C)CC3)s2)c1	4µM*[single pt active]	>57	11%	?
CN(C)CCNC(=O)c1cc2c(=O)n(C)c3ccccc3c2n1C	?	>57	14%	13µM*
O=C=NC1CCCCC1	-3%	.	14%	-3%
O=C(COC(=O)Cc1ccc(S(=O)(=O)N2CCCCC2)s1)Nc1ccc2c(c1)OCO2	13µM*	>57	11%	-9%
CN1CCc2ccccc2[C@@H]1Cc1ccccc1NC(=O)c1sc2ccccc2c1Cl	-11%[5.75 µM]	>57	-5%[5.75 µM]	-22%[8 µM]
Cn1c(C(=O)Nc2ccc3c(c2)OCCO3)cc2c(=O)n(C)c3ccccc3c21	70%	>57	13%	?
Cn1c(=O)oc2cc(S(=O)(=O)Nc3ccc4c(c3)OCCO4)ccc21	-5%	>57	9%	2%
O=C(Nc1ccccc1)c1ccccc1O	-10%	>57	2%	-13%
CC1CCCN(S(=O)(=O)c2ccc(NC(=O)Cn3nnc(-c4ccccc4F)n3)cc2)C1 (stereo unspecified)	16µM*	>57	15%	-26%
C/C(=N\O)c1ccc2c3c([nH]c2c1)CCCC3	-9%	.	4%	10µM*
C=CC1=C[C@@H](O)C2OC2C12OCCCO2 (stereo partly specified)	.	.	.	10%[1.6 µM]
COc1ccc(OCCSc2ncnc3nc[nH]c23)cc1	4µM*[single pt active]	>57	11%	-7%
O=C1c2ccccc2-c2ccc(N=[N+]([O-])c3ccc4c(c3)C(=O)c3ccccc3-4)cc21	-4%[5.75 µM]	>57	-3%[5.75 µM]	-13%[8 µM]
COc1cc2ccc(=O)oc2c(O)c1OCC=C(C)C	-3%	>57	-1%	?
OC(CN1C2=NCCCN2c2ccccc21)c1ccc(Cl)cc1 (stereo unspecified)	4µM*[single pt active]	>57	13%	?
N#CC(C#N)=NNc1ccc(OC(F)(F)F)cc1	.	.	.	0.5µM*
CN1CCCC2(CCN(C(=O)c3cc(C(F)(F)F)cc(C(F)(F)F)c3)CC2)C1	20%	>57	-1%	-10%
CN1C(=O)CC(N2CCC(c3nc4ccccc4[nH]3)CC2)C1=O (stereo unspecified)	4µM*[single pt active]	>57	13%	-3%
Oc1c(Cl)cc(Cl)cc1Sc1cc(Cl)cc(Cl)c1O	?	.	6%	3.2µM*
COc1ccc(N2CSC3=C(C#N)C(c4cc(OC)ccc4OC)CC(=O)N3C2)c(OC)c1 (stereo unspecified)	41%	>57	1%	?
C=C(CC(=O)O)C(=O)O (tested in a mixture with another compound)	11%[5.75 µM]	>57	-2%[5.75 µM]	0%[8 µM]
SMILES	AmpC inh no det	Prx2 Sm inh	AmpC inh det	LT uptake inh
Cc1cc(O)c(C(C)(C)C)cc1Sc1cc(C(C)(C)C)c(O)cc1C	13µM*	.	6%	?
O=C(O)[C@@H]1CCCN[C@H]1C(=O)O	-1%	>57	-2%	-2%
CN[C@H]1CC[C@@H](c2ccc(Cl)c(Cl)c2)c2ccccc21	.	.	.	10µM*
CCCc1cc(C(=O)Nc2cccnc2)no1	4µM*[single pt active]	>57	11%	-13%
N#C/C(=C\c1ccc(O)c(O)c1)C(N)=S	-20%	?	-1%	25µM*!
N#CC1=C2SCN(c3ccccc3)CN2C(=O)CC1c1ccccc1Cl (stereo unspecified)	2.5µM*	>57	9%	?
CCC(=O)Nc1c2c(nn1-c1cccc(Cl)c1)CSC2	4µM*[single pt active]	>57	13%	6%
Cc1ccccc1NC(=O)c1ocnc1C	4µM*[single pt active]	>57	13%	6%
COc1cccc(C2CC(c3c(F)cccc3Cl)n3nc(N)nc3N2)c1 (stereo unspecified)	35%	>57	-2%	-18%
c1cc2c(cc1C(N1CCNCC1)N1CCNCC1)OCO2	-3%[5.75 µM]	>57	-3%[5.75 µM]	-10%[8 µM]
CCN(CC)c1ccc(NC(=O)C2CCCN(S(=O)(=O)c3cccnc3)C2)c(C)c1 (stereo unspecified)	4µM*[single pt active]	>57	16%	-13%
COc1ccccc1C(=O)Nc1ccc2c(c1)OCCO2	-2%	>57	-1%	1%
Cc1noc(C)c1S(=O)(=O)N(CC(=O)N1CCc2ccccc21)c1ccc(C(C)C)cc1	4µM*[single pt active]	>57	14%	-10%
COc1ccccc1CNC(=O)C1CCC(CNc2c(N3CCOCC3)c(=O)c2=O)CC1 (stereo unspecified)	28%	>57	12%	?
COc1ccc(Br)cc1CNC(=O)C1CCCN(S(C)(=O)=O)C1 (stereo unspecified)	-10%	>57	-2%	10µM*
COc1ccc(-n2c(Cc3cc(=O)[nH]c(=O)[nH]3)nnc2SCC(=O)N2CCC(C)CC2)cc1	4µM*[single pt active]	>57	14%	-5%
COc1ccc(O[C@H]2C=C[C@@H](c3ccccc3)O[C@H]2COC(=O)CC/C(C)=N\O[C@@H](C)c2cn([C@H](CO)Cc3ccccc3)nn2)cc1	.	.	.	-9%[8 µM]
O=C(Oc1ccccc1)N1CCC2(CC1)CN(c1ccncc1)C2	1%	>57	3%	-8%
Cc1ccc(Cl)cc1N1CCN(C(=O)c2cc3c(=O)n(C)c4ccccc4c3n2C)CC1	4µM*[single pt active]	>57	13%	-12%
O=C(NCc1ccc(Cl)cc1)c1cc(-c2cccs2)on1	7.9µM*	>57	19%	3%
COc1ccc([C@H](O)c2ccccn2)cc1	2%[5.75 µM]	>57	-7%[5.75 µM]	-7%[8 µM]
CC(C)(C)OC(=O)N[C@@H](Cc1ccccc1)c1nnc(S(=O)(=O)Cc2cccc(F)c2)o1	4µM*	>57	5µM*	10µM*
CN(c1nnc(N)s1)C1CCCCC1	4µM*[single pt active]	>57	21%	-2%
CC1(C)Cc2c(c(N3CCOCC3)nc3sc(C(=O)N4CCCCC4)c(N)c23)CO1	4µM*[single pt active]	>57	25%	-10%
COc1ccc(-c2nc3cnc(N4CCN(C)CC4)nc3n(-c3ccc(OC)cc3)c2=O)cc1	151%	>57	17%	?
COc1ccc(-c2nc3cnc(N4CCOCC4)nc3n(Cc3cccs3)c2=O)cc1	13%	>57	21%	-5%
C[N+]1([O-])[C@H]2CC[C@H]1CC(OC(=O)[C@@H](CO)c1ccccc1)C2 (stereo partly specified)	-2%[5.75 µM]	>57	-1%[5.75 µM]	-6%[8 µM]
O=c1cnc2cnc(Oc3ccccc3)nc2n1Cc1ccc(F)cc1	87%	>57	-2%	-5%
